This is part of a sample that, as a whole, favours compounds with a hit. Of some 83,000 tested, about 20% had one in any assay.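 How to read the values: 0–100, growth inhibition (40 = 60% inhibited); 0, no net growth; -100 to 0, cell death (-40 = 40% of starting cells died; -100 = all dead).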 Activity calls are given as the source filed them. How the source made its calls: active means growth percent below 10; inactive means the rest.
What follows are molecules tested on MDA-MB-468 breast (assay: NCI-60 one-dose screen, 48 h (100 = growth as untreated, 0 = no growth, -100 = all killed)). Details: 10 µM unless noted.

| Compound | growth |
| --- | --- |
| CC(=O)n1cc(/C=C2\N=C(c3ccc(Cl)cc3)N(c3ccc(S(=O)(=O)Nc4nccs4)cc3)C2=O)c2ccccc21 | 96.1% (inactive) |
| CCN1C(=O)N(CC)C2Nn3c(s/c(=C4\C(=O)N(C5CCCC5)c5ccccc54)c3=O)=NC21 (centres undefined) | 11% (inactive) |
| COc1cc(CNC(=O)CSc2nc3ccccc3c(=O)n2Cc2cc(OC)c(OC)c(OC)c2)cc(OC)c1OC | 91.7% (inactive) |
| O=C(Nc1ccccc1)OCC1OCOC(COC(=O)Nc2ccccc2)C1OC(=O)Nc1ccccc1 (centres undefined) | -1.51% (active) |
| Cn1c(COC(=O)N2CCCCC2)nc2c(N3CCOCC3)nc(-c3ccccc3)nc21 | -61.7% (active) |
| COc1cccc(CNc2c3ccccc3nc3ccccc23)c1OC | 1.08% (active) |
| O=C(CSc1nnc(-c2ccc(Cl)cc2)o1)Nc1ccc(C(=O)/C=C/c2ccccc2)cc1 | 98.7% (inactive) |
| Cc1cccc(NCc2cn(-c3ccc(C(=O)O)cc3)nc2-c2ccc(C(=O)O)cc2)n1 | 101% (inactive) |
| CN(C)CSc1nc2ccccc2s1 | 110% (inactive) |
| COc1cnc2c(c1)C(=O)c1c-2n(CCCn2ccnc2)c(=O)c2cc(F)ccc12 | -35.7% (active) |
| O=C(N/N=C/c1cc2ccccc2n2nnnc12)Nc1ccccc1 | 98.3% (inactive) |
| Cc1cc(O)c2c(c1)C[C@H]1[C@@H]3CC[C@H]4CC(=O)CC[C@]4(C)[C@H]3CC(=O)[C@]21C | 71.4% (inactive) |
| CCN(CC)c1ccc(/C=N/N=C(N)N)cc1 | 26% (inactive) |
| CCCCNc1ccc(-c2ccc(NCCCC)cc2)cc1 | 29.9% (inactive) |
